Structures are written as SMILES. Results filed as inconclusive are left out. Activity calls are given as the source filed them. Unless noted, calls follow the shape of the dose curve; as a rule, active = well fitted inhibition curve with a large enough effect; inconclusive = small, poorly fitted or top-dose-only effect; inactive = flat fitted curve, though single readings scatter.

The nature of experiment [1]: qHTS drug screen for cell cycle checkpoint inhibitors in PARPi-resistant BRCA-mutant ovarian cancer cell lines. (AID 1963452; calls by dose curve). As to conditions: PEO1/OlaR viability, CellTiter-Glo luminescence, 96 h, stronger effect = lower value. The essentials:
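PEO1, PEO4 and PEO1/OlaR ovarian cancer cells, 600 per well, exposed 96 h at 37C to a dilution series. Viability read by CellTiter-Glo luminescence, normalized to DMSO and empty wells; activity summarized as Z-AUC.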

Experiment [2] is described as follows: qHTS profiling for inhibitors of Plasmodium falciparum proliferation (AID 504749).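 Also: 0% = DMSO vehicle and full inhibition = artemisinin control; nearly all actives have a fitted effect of over 60% in size.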 As to conditions: P. falciparum in erythrocytes, SYBR Green DNA, 72 h; series mostly up to 28.7 µM. In short, it runs like this:
(§1)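 P. falciparum-infected erythrocytes (0.3% parasitemia, 2.5% hematocrit) incubated with compound 72 h at 37 C, 5% CO2. Parasite DNA detected by SYBR Green after lysis, overnight at room temperature; normalised to 0.29 uM artemisinin and DMSO.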

The test system of experiment [3] is 3D7. Described as above. As to conditions: P. falciparum in erythrocytes, SYBR Green DNA, 72 h; series mostly up to 28.7 µM. In short, it runs like this:
as §1

Experiment [4] has as its system 7G8. The description is as above. As to conditions: P. falciparum in erythrocytes, SYBR Green DNA, 72 h; series mostly up to 28.7 µM. The essentials: as §1
The test system of experiment [5] is AA1029. The description is as above. As to conditions: P. falciparum in erythrocytes, SYBR Green DNA, 72 h; series mostly up to 28.7 µM. The essentials:
as §1

Experiment [6] relates to AS120. The experiment is described as above. The following applies: P. falciparum in erythrocytes, SYBR Green DNA, 72 h; series mostly up to 28.7 µM. The essentials:
as §1

For experiment [7], the system named is ATS189. The description is as above. The following applies: P. falciparum in erythrocytes, SYBR Green DNA, 72 h; series mostly up to 28.7 µM. In short, it runs like this:
as §1

The subject of experiment [8] is ATS95. The experiment is described as above. The following applies: P. falciparum in erythrocytes, SYBR Green DNA, 72 h; series mostly up to 28.7 µM. The essentials: as §1
Experiment [9] deals with C2A. The experiment is described as above. The following applies: P. falciparum in erythrocytes, SYBR Green DNA, 72 h; series mostly up to 28.7 µM. In short, it runs like this: as §1
Experiment [10] deals with CP185. The experiment is described as above. As to conditions: P. falciparum in erythrocytes, SYBR Green DNA, 72 h; series mostly up to 28.7 µM. The essentials:
as §1

In experiment [11] the test system is CP191. The experiment is described as above. As to conditions: P. falciparum in erythrocytes, SYBR Green DNA, 72 h; series mostly up to 28.7 µM. The essentials: as §1
The subject of experiment [12] is CP192. The description is as above. As to conditions: P. falciparum in erythrocytes, SYBR Green DNA, 72 h; series mostly up to 28.7 µM. In short, it runs like this:
as §1

Experiment [13] concerns CP194. The experiment is described as above. The following applies: P. falciparum in erythrocytes, SYBR Green DNA, 72 h; series mostly up to 28.7 µM. The essentials:
as §1

Experiment [14] has as its system CP201. Described as above. As to conditions: P. falciparum in erythrocytes, SYBR Green DNA, 72 h; series mostly up to 28.7 µM. The essentials: as §1
The test system of experiment [15] is CP203. The description is as above. As to conditions: P. falciparum in erythrocytes, SYBR Green DNA, 72 h; series mostly up to 28.7 µM. The essentials:
as §1

The test system of experiment [16] is CP211. The experiment is described as above. As to conditions: P. falciparum in erythrocytes, SYBR Green DNA, 72 h; series mostly up to 28.7 µM. In short, it runs like this: as §1
Where [17] appears, read: measured here: PEO1 parental Z-AUC.

Turning to `Nc1ncnc2c1C(=O)N(c1ccc(C3CCC(CC(=O)O)CC3)cc1)CCO2` (configuration not stated), the figures for the Z-AUC in experiment [1], in experiment [1] (setting [17]) and in [1] (measured here: PEO4 Z-AUC) were 0.276 (inactive), 0.0726 and 0.138, respectively.

On to `N#Cc1cccc(-c2c[nH]c3ncnc(N4CCOCC4)c23)c1`, for which the results for the Z-AUC in [1], in [1] (setting [17]) and in experiment [1] (measured here: PEO4 Z-AUC) were 0.0885 (inactive), 0.762 and 0.859, respectively.

As to `C[C@@H]1O[C@@H](O[C@@H]2\C=C/C=C\C=C/C=C\C[C@H](C)OC(=O)/C=C\[C@H]3O[C@@H]3C[C@H](O)C[C@]3(O)C[C@@H](O)[C@@H](C(=O)O)[C@H](C2)O3)[C@H](O)[C@H](N)[C@@H]1O`, the Z-AUC in [1] is 1.98 (inactive); in experiment [1] (setting [17]) it was 1.57; in experiment [1] (measured here: PEO4 Z-AUC), 1.97.

`O=C(/C=C/C=C/c1ccc2c(c1)OCO2)N1CCCCC1`: the Z-AUC in [1] was 1.54 (inactive); in [1] (setting [17]), 1.2; in experiment [1] (measured here: PEO4 Z-AUC), 2.18.

On to `CCOC(=O)C(CCc1ccccc1)NC(C)C(=O)N1Cc2ccccc2CC1C(=O)O` (configuration not stated), for which the outcome in experiment [2], in experiment [3], in [4], in experiment [5], in [6] and in experiment [7] was inactive. The result in experiment [8], in [9], in experiment [10], in [11], in experiment [12] and in [13] was inactive. Besides, the outcome in experiment [14], in [15] and in experiment [16] was inactive.

For the molecule `O=C(O)CC1CCC(c2ccc(-c3ccc(Nc4ccc(C(F)(F)F)nc4)cn3)cc2)CC1` (configuration not stated), the figures for the Z-AUC in [1], in [1] (setting [17]) and in [1] (measured here: PEO4 Z-AUC) were -0.639 (inactive), -0.457 and -0.671, respectively.

For `COCCCc1sc(-c2ccccc2)nc1C(=O)Nc1ccccc1-c1nc2cc(CN3CCCC3)cnc2s1`, the Z-AUC in experiment [1] was 0.0751 (inactive); in [1] (setting [17]) it was -0.146; in [1] (measured here: PEO4 Z-AUC) it was 0.43.

With `O=C(COCC(=O)N1CCN(C(c2ccccc2)c2ccccc2)CC1)Nc1ccc(Cl)cc1C(=O)O`, the Z-AUC is 1.8 (inactive) in [1], 1.44 in [1] (setting [17]) and 1.34 in experiment [1] (measured here: PEO4 Z-AUC).

For `Cc1ncc(Cl)cc1NCc1ccc(C(=O)NC(CC2CCCC2)C(=O)NC2CC2)s1` (configuration not stated), the Z-AUC was -0.347 (inactive) in [1], -0.204 in [1] (setting [17]) and 0.18 in experiment [1] (measured here: PEO4 Z-AUC).

As to `Cc1c(F)cc(C(=O)NC2CC2)cc1-c1ccc(C(=O)NCC(C)(C)C)cn1`, the Z-AUC in [1] is 0.819 (inactive); in experiment [1] (setting [17]), 0.354; in [1] (measured here: PEO4 Z-AUC) it was 0.681.

`CC(C)[C@](O)(c1ccc2cc(OC(F)F)c(OC(F)F)cc2c1)c1cn[nH]n1`: the Z-AUC in [1] is -0.262 (inactive); in [1] (setting [17]) it was -0.434; in experiment [1] (measured here: PEO4 Z-AUC), -0.604.

Regarding `Cc1cccc(-c2nn3c(c2-c2ccnc4ccc(C(N)=O)cc24)CCC3)n1`, the Z-AUC in experiment [1] was 1.11 (inactive); in [1] (setting [17]) it was 0.368; in experiment [1] (measured here: PEO4 Z-AUC) it was 0.508.

`C=C1C[C@@]2(O)O[C@@]3(C[C@H]2C(C)C)[C@@H](C)CC[C@@H]13`: the Z-AUC in [1] is -0.318 (inactive); in [1] (setting [17]), -0.38; in [1] (measured here: PEO4 Z-AUC) it was -0.147.

On to `O=C1NC(=O)/C(=C/c2cccc(C(F)(F)F)c2)S1`, for which the Z-AUC in experiment [1] was 0.536 (inactive); in experiment [1] (setting [17]) it was 0.151; in experiment [1] (measured here: PEO4 Z-AUC), 0.0196.

For `Cn1cc(-c2c[nH]c3ncnc(N4CCOCC4)c23)cn1`, the figures for the Z-AUC in experiment [1], in experiment [1] (setting [17]) and in experiment [1] (measured here: PEO4 Z-AUC) were 1.31 (inactive), 1.65 and 1.56, respectively.

These data come from PubChem BioAssay (NCATS).
